Laboratory results published in PubChem BioAssay.
“And” between values parts separate entries of the source, which are not always exact repeats. Equal entries are not always repeated. A structure can be active in one record and inactive in another. The source made the active and inactive calls.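 Rule for the calls, unless noted: active = z-score of at least 1.8 in each of two replicates, scored against plate mean and spread of sample wells; inactive = the rest.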

Experiment: ovarian cancer cell viability with rucaparib, profiling panel, oncology-focused library, rucaparib conditional (AID 1508598;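 active = normalized viability below 100% at a tested concentration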)
Conditions: patient-derived ovarian cancer cells, CellTiter-Glo viability, 144 h; at 1.25 µM; OCI-C5x cells; with rucaparib 10 µM; stronger effect = lower value; 100% = cells with rucaparib alone

SMILES | viability
CS(=O)c1ccc(-c2nc(-c3ccc(F)cc3)c(-c3ccncc3)[nH]2)cc1 (stereo not given) | 116% (inactive)
O=c1cc(-c2cccc3c2Sc2ccccc2S3)oc(N2CCOCC2)c1 | 111% (inactive)
O=C(O)c1ccc(-c2c[nH]c3ncc(-c4ccccc4)cc23)cc1C1CCCC1 | 88.1% (active)
N#Cc1c(O)c2c(-c3ccc(-c4ccccc4O)cc3)csc2[nH]c1=O | 112% (inactive)
O=c1[nH]c(-c2ccc(C(F)(F)F)cc2)nc2c1CSCC2 | 107% (inactive)

Same assay, conditions: patient-derived ovarian cancer cells, CellTiter-Glo viability, 144 h; at 1.25 µM; OCI-C5x cells; without rucaparib; stronger effect = lower value

SMILES | viability
CS(=O)c1ccc(-c2nc(-c3ccc(F)cc3)c(-c3ccncc3)[nH]2)cc1 (stereo not given) | 166% (inactive)
O=c1cc(-c2cccc3c2Sc2ccccc2S3)oc(N2CCOCC2)c1 | 127% (inactive)
O=C(O)c1ccc(-c2c[nH]c3ncc(-c4ccccc4)cc23)cc1C1CCCC1 | 105% (inactive)
N#Cc1c(O)c2c(-c3ccc(-c4ccccc4O)cc3)csc2[nH]c1=O | 140% (inactive)
O=c1[nH]c(-c2ccc(C(F)(F)F)cc2)nc2c1CSCC2 | 99.4% (active)

Same assay, conditions: patient-derived ovarian cancer cells, CellTiter-Glo viability, 144 h; at 1.25 µM; OCI-P5x cells; with rucaparib 20 µM; stronger effect = lower value; 100% = cells with rucaparib alone

SMILES | viability
CS(=O)c1ccc(-c2nc(-c3ccc(F)cc3)c(-c3ccncc3)[nH]2)cc1 (stereo not given) | 130% (inactive)
O=c1cc(-c2cccc3c2Sc2ccccc2S3)oc(N2CCOCC2)c1 | 108% (inactive)
O=C(O)c1ccc(-c2c[nH]c3ncc(-c4ccccc4)cc23)cc1C1CCCC1 | 93.8% (active)
N#Cc1c(O)c2c(-c3ccc(-c4ccccc4O)cc3)csc2[nH]c1=O | 107% (inactive)
O=c1[nH]c(-c2ccc(C(F)(F)F)cc2)nc2c1CSCC2 | 113% (inactive)

Same assay, conditions: patient-derived ovarian cancer cells, CellTiter-Glo viability, 144 h; at 1.25 µM; OCI-P5x cells; without rucaparib; stronger effect = lower value

SMILES | viability
CS(=O)c1ccc(-c2nc(-c3ccc(F)cc3)c(-c3ccncc3)[nH]2)cc1 (stereo not given) | 108% (inactive)
O=c1cc(-c2cccc3c2Sc2ccccc2S3)oc(N2CCOCC2)c1 | 107% (inactive)
O=C(O)c1ccc(-c2c[nH]c3ncc(-c4ccccc4)cc23)cc1C1CCCC1 | 93.3% (active)
N#Cc1c(O)c2c(-c3ccc(-c4ccccc4O)cc3)csc2[nH]c1=O | 107% (inactive)
O=c1[nH]c(-c2ccc(C(F)(F)F)cc2)nc2c1CSCC2 | 103% (inactive)

Same assay, conditions: patient-derived ovarian cancer cells, CellTiter-Glo viability, 144 h; at 5 µM; OCI-C5x cells; with rucaparib 10 µM; stronger effect = lower value; 100% = cells with rucaparib alone

SMILES | viability
CS(=O)c1ccc(-c2nc(-c3ccc(F)cc3)c(-c3ccncc3)[nH]2)cc1 (stereo not given) | 132% (inactive)
O=c1cc(-c2cccc3c2Sc2ccccc2S3)oc(N2CCOCC2)c1 | 88.8% (active)
O=C(O)c1ccc(-c2c[nH]c3ncc(-c4ccccc4)cc23)cc1C1CCCC1 | 65.2% (active)
N#Cc1c(O)c2c(-c3ccc(-c4ccccc4O)cc3)csc2[nH]c1=O | 118% (inactive)
O=c1[nH]c(-c2ccc(C(F)(F)F)cc2)nc2c1CSCC2 | 115% (inactive)

Same assay, conditions: patient-derived ovarian cancer cells, CellTiter-Glo viability, 144 h; at 5 µM; OCI-C5x cells; without rucaparib; stronger effect = lower value

SMILES | viability
CS(=O)c1ccc(-c2nc(-c3ccc(F)cc3)c(-c3ccncc3)[nH]2)cc1 (stereo not given) | 161% (inactive)
O=c1cc(-c2cccc3c2Sc2ccccc2S3)oc(N2CCOCC2)c1 | 131% (inactive)
O=C(O)c1ccc(-c2c[nH]c3ncc(-c4ccccc4)cc23)cc1C1CCCC1 | 60.5% (active)
N#Cc1c(O)c2c(-c3ccc(-c4ccccc4O)cc3)csc2[nH]c1=O | 135% (inactive)
O=c1[nH]c(-c2ccc(C(F)(F)F)cc2)nc2c1CSCC2 | 112% (inactive)

Same assay, conditions: patient-derived ovarian cancer cells, CellTiter-Glo viability, 144 h; at 5 µM; OCI-P5x cells; with rucaparib 20 µM; stronger effect = lower value; 100% = cells with rucaparib alone

SMILES | viability
CS(=O)c1ccc(-c2nc(-c3ccc(F)cc3)c(-c3ccncc3)[nH]2)cc1 (stereo not given) | 119% (inactive)
O=c1cc(-c2cccc3c2Sc2ccccc2S3)oc(N2CCOCC2)c1 | 66.3% (active)
O=C(O)c1ccc(-c2c[nH]c3ncc(-c4ccccc4)cc23)cc1C1CCCC1 | 92.6% (active)
N#Cc1c(O)c2c(-c3ccc(-c4ccccc4O)cc3)csc2[nH]c1=O | 92.2% (active)
O=c1[nH]c(-c2ccc(C(F)(F)F)cc2)nc2c1CSCC2 | 105% (inactive)

Same assay, conditions: patient-derived ovarian cancer cells, CellTiter-Glo viability, 144 h; at 5 µM; OCI-P5x cells; without rucaparib; stronger effect = lower value

SMILES | viability
CS(=O)c1ccc(-c2nc(-c3ccc(F)cc3)c(-c3ccncc3)[nH]2)cc1 (stereo not given) | 113% (inactive)
O=c1cc(-c2cccc3c2Sc2ccccc2S3)oc(N2CCOCC2)c1 | 27.9% (active)
O=C(O)c1ccc(-c2c[nH]c3ncc(-c4ccccc4)cc23)cc1C1CCCC1 | 75.8% (active)
N#Cc1c(O)c2c(-c3ccc(-c4ccccc4O)cc3)csc2[nH]c1=O | 90.6% (active)
O=c1[nH]c(-c2ccc(C(F)(F)F)cc2)nc2c1CSCC2 | 99% (active)

Experiment: viability rescue of complex I mutant cybrids, primary screen, cell-based, galactose medium, ATP luminescence (AID 1645843);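 note: positive z means more ATP and so rescue of galactose-driven cybrid death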
Conditions: complex I mutant cybrid cells, 72 h, stronger effect = higher value

SMILES | z-score
CC[C@H](NC(C)C)[C@H](O)c1ccc(O)c2[nH]c(=O)ccc12 | 0.095 (inactive) and 0.72 (inactive)
COc1cccc(-c2cc(=O)c3ccccc3o2)c1N | -0.045 (inactive) and 0.145 (inactive)
COc1cc2nccc(Oc3ccc(NC(=O)Nc4ccc(F)cc4F)c(F)c3)c2cc1OC | -0.37 (inactive)
O=Nc1c(-c2c(O)[nH]c3cc(Br)ccc23)[nH]c2ccccc12 | -1.29 (inactive) and -0.705 (inactive)
O=c1[nH]nc(Sc2ncc([N+](=O)[O-])s2)n1-c1ccc2c(c1)OCCO2 | -0.705 (inactive)
N[C@H](CSC(c1ccccc1)(c1ccccc1)c1ccccc1)C(=O)O | 0.555 (inactive)
CS(=O)c1ccc(-c2nc(-c3ccc(F)cc3)c(-c3ccncc3)[nH]2)cc1 (stereo not given) | 1.98 (inactive) and 3.42 (active)
O=c1cc(-c2cccc3c2Sc2ccccc2S3)oc(N2CCOCC2)c1 | -0.18 (inactive)
COc1nccc(-c2c(-c3ccc(F)cc3)ncn2C2CCC(O)CC2)n1 (stereo not given) | 0.59 (inactive)
CCc1c2c(nc3ccc(O)cc13)-c1cc3c(c(=O)n1C2)COC(=O)[C@]3(O)CC | -0.66 (inactive)
CCOc1cc(C(=O)Nc2ccc(Cl)c(-c3nc4ccccc4[nH]3)c2)cc(OCC)c1OCC | 0.375 (inactive)
O=C(O)CCc1ccc(NCc2cccc(Oc3ccccc3)c2)cc1 | 0.215 (inactive) and -0.155 (inactive)
Oc1ccc2ccccc2c1SSc1c(O)ccc2ccccc12 | -1.38 (inactive) and -0.86 (inactive)
CC(Oc1ccc(O)cc1)(P(=O)(O)O)P(=O)(O)O | -0.285 (inactive)
CCN(CC)CCCC(C)Nc1nc(C)cc(Nc2ccc3nc(C)cc(N)c3c2)n1 (stereo not given) | 2.71 (active)
CN1C(=O)C(Cc2c[nH]c3ccccc23)NC1=S (stereo not given) | 0.03 (inactive)
COc1ccc([C@@H]2CNC(=O)C2)cc1OC1CCCC1 | -0.11 (inactive)
O=C1Nc2ccc(I)cc2/C1=C/c1cc(Br)c(O)c(Br)c1 | -0.635 (inactive) and -0.18 (inactive)
O=C(O)C1CCCN(CCC=C(c2ccccc2)c2ccccc2)C1 (stereo not given) | 0.12 (inactive) and 0.13 (inactive)
CCOc1ccc(Nc2nc(-c3c(C)nc4ccccn34)cs2)cc1 | -0.68 (inactive)

SMILES | z-score
Nc1ncnc2nc(-c3ccc(N4CCOCC4)nc3)cc(-c3cccc(Br)c3)c12 | 2.27 (active)
O=C1NC(=O)C(c2ccccc2[N+](=O)[O-])=C1Nc1ccc(O)c(Cl)c1 | 1.65 (inactive) and 0.35 (inactive)
Fc1ccc(Cl)cc1-c1nc(Nc2ccncc2)c2nccnc2n1 | 1.11 (inactive)
Cc1cc(NC(=O)Nc2ccc(N(C)C)cc2)c2cc(F)cc(F)c2n1 | -0.32 (inactive)
Cc1ccc(/C=N/NC(=O)c2ccccc2Oc2ccccc2)o1 | -0.2 (inactive)
O=C(O)c1ccc2cc(-c3ccc(O)c(C45CC6CC(CC(C6)C4)C5)c3)ccc2c1 | -0.83 (inactive)
COc1cc(OC)c(NC(=O)Nc2cc(C)on2)cc1Cl | 1.75 (inactive)
NC(=O)c1ccc2[nH]ccc2c1 | 1.08 (inactive) and 0.045 (inactive)
Cc1[nH]c(/C=C2\C(=O)Nc3ccccc32)c(C)c1CCC(=O)O | 0.51 (inactive)
CCOC(=O)C1=C(C)NC(=S)NC1c1cccc(O)c1 (stereo not given) | 0.085 (inactive)
CCOC(=O)C1=C(N)Oc2ccc(Br)cc2C1C(C#N)C(=O)OCC (stereo not given) | -0.87 (inactive)
Cc1cc(I)ccc1Nc1c(C(=O)NOCC2CC2)cc(F)c(F)c1F | -0.65 (inactive)
COc1ccc(CCN(C)CCCOc2ccc(S(=O)(=O)c3c(C(C)C)c4ccccc4n3C)cc2)cc1OC | -1.04 (inactive)
CCC(C)N(C)C(=O)c1cc2ccccc2c(-c2ccccc2Cl)n1 (stereo not given) | 0.245 (inactive) and 0.79 (inactive)
COC1CCC(C(=O)c2ccc3nc4c(cc3c2)CCCO4)CC1 (stereo not given) | 0.32 (inactive)
O=C(O)c1ccc(-c2c[nH]c3ncc(-c4ccccc4)cc23)cc1C1CCCC1 | 0.065 (inactive)
CC(C)[C@H](CO)Nc1nc(Nc2ccc(C(=O)O)c(Cl)c2)c2ncn(C(C)C)c2n1 | 0.185 (inactive)
CCCCC[C@H](O)/C=C/[C@H]1[C@H](O)CC(=O)[C@@H]1C/C=C\CCCC(=O)O | -0.165 (inactive) and 0.63 (inactive)
N#Cc1c(O)c2c(-c3ccc(-c4ccccc4O)cc3)csc2[nH]c1=O | 1.98 (inactive)
O=c1[nH]c(-c2ccc(C(F)(F)F)cc2)nc2c1CSCC2 | 0.565 (inactive)
